# Data from PubChem BioAssay AID1159580 (chemical genetic matrix, 2015).
# Values joined by “and” are separate entries in the source; they are usually repeats but may differ in a detail not shown here. Identical values can stand only once. About 2,000 (36%) of roughly 5,500 compounds were called active. Inconclusive results (about 18%) are left out. This is one part of the list. Values without a mark were called inactive. Rule as the data show it: active = normalized growth mostly below about 0.91 (no sharp cut-off); inconclusive = no clear call, values can overlap the other calls; inactive = mostly above about 0.92.
# Assay: chemical genetic growth profiling, strain panel (AID 1159580);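 also: tested at 20 µM; growth read once vehicle control cultures reached saturation at 30 °C; 1 = growth at the plate median or of vehicle wells; lower values mean less growth of the strain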
# Conditions: growth OD
# [1] = S. cerevisiae deletion strains, locus YAL040C, strain CLN3, hits give low values
# [2] = S. cerevisiae deletion strains, locus YCL061C, strain MRC1 (second series), hits give low values
# [3] = S. cerevisiae deletion strains, locus YDR363W, strain ESC2, hits give low values
# [4] = S. cerevisiae deletion strains, locus YER002W, strain NOP16, hits give low values
# [5] = S. cerevisiae deletion strains, locus YGR229C, strain SMI1, hits give low values
# [6] = S. cerevisiae deletion strains, locus YJR075W, strain HOC1, hits give low values
# [7] = S. cerevisiae deletion strains, locus YMR263W, strain SAP30, hits give low values
# [8] = S. cerevisiae deletion strains, locus YMR307W, strain GAS1, hits give low values
# [9] = S. cerevisiae deletion strains, locus YNL128W, strain TEP1, hits give low values
# [10] = S. cerevisiae deletion strains, locus YNL153C, strain GIM3, hits give low values
# [11] = S. cerevisiae deletion strains, locus YNL175C, strain NOP13, hits give low values
# [12] = S. cerevisiae deletion strains, locus YNL197C, strain WHI3, hits give low values
# [13] = S. cerevisiae deletion strains, locus YNL224C, strain SQS1, hits give low values
# [14] = S. cerevisiae deletion strains, locus YOR083W, strain WHI5 (second series), hits give low values
# [15] = S. cerevisiae deletion strains, locus YPL055C, strain LGE1, hits give low values
# [16] = S. cerevisiae deletion strains, locus YPL241C, strain CIN2, hits give low values
compound,measurement,setting,value
CCSC(N)=Nc1ccc(C(F)(F)F)cc1,normalized growth,[1],0.942
same,normalized growth,[2],0.997
same,normalized growth,[3],0.98
same,normalized growth,[4],1.03
same,normalized growth,[5],0.931
same,normalized growth,[6],1.01
same,normalized growth,[7],1
same,normalized growth,[8],1
same,normalized growth,[9],1.01
same,normalized growth,[10],1
same,normalized growth,[11],1.01
same,normalized growth,[12],1.03
same,normalized growth,[13],0.997
same,normalized growth,[14],0.989
same,normalized growth,[15],0.986
O=S(=O)(N/N=C\c1ccc(Cl)cc1)c1ccc(-c2ccccn2)s1,normalized growth,"S. cerevisiae deletion strains, locus YAL013W, strain DEP1, hits give low values",0.973
same,normalized growth,"S. cerevisiae deletion strains, locus YAR019C, strain CDC15, hits give low values",0.993
same,normalized growth,"S. cerevisiae deletion strains, locus YBL105C, strain PKC1, hits give low values",0.981
same,normalized growth,"S. cerevisiae deletion strains, locus YBR135W, strain CKS1, hits give low values",0.98
same,normalized growth,"S. cerevisiae deletion strains, locus YBR136W, strain MEC1, hits give low values",0.982
same,normalized growth,"S. cerevisiae deletion strains, locus YBR160W, strain CDC28, hits give low values",0.969
same,normalized growth,"S. cerevisiae deletion strains, locus YBR229C, strain ROT2, hits give low values",0.994
same,normalized growth,"S. cerevisiae deletion strains, locus YDL017W, strain CDC7, hits give low values",0.978
same,normalized growth,"S. cerevisiae deletion strains, locus YDL028C, strain MPS1, hits give low values",0.969
same,normalized growth,"S. cerevisiae deletion strains, locus YDL101C, strain DUN1, hits give low values",0.979 and 0.977
same,normalized growth,"S. cerevisiae deletion strains, locus YDL108W, strain KIN28, hits give low values",0.976
same,normalized growth,"S. cerevisiae deletion strains, locus YDL132W, strain cdc53, hits give low values",0.975
same,normalized growth,"S. cerevisiae deletion strains, locus YDL134C, strain PPH21, hits give low values",0.931
same,normalized growth,"S. cerevisiae deletion strains, locus YDL214C, strain PRR2, hits give low values",0.98
same,normalized growth,"S. cerevisiae deletion strains, locus YDR052C, strain DBF4, hits give low values",0.97
same,normalized growth,"S. cerevisiae deletion strains, locus YDR054C, strain cdc34, hits give low values",0.979
same,normalized growth,"S. cerevisiae deletion strains, locus YDR150W, strain NUM1, hits give low values",0.976
same,normalized growth,"S. cerevisiae deletion strains, locus YDR226W, strain ADK1, hits give low values",0.988
same,normalized growth,"S. cerevisiae deletion strains, locus YDR477W, strain SNF1, hits give low values",0.958
same,normalized growth,"S. cerevisiae deletion strains, locus YEL061C, strain CIN8, hits give low values",0.935
same,normalized growth,"S. cerevisiae deletion strains, locus YER123W, strain YCK3, hits give low values",0.96
same,normalized growth,"S. cerevisiae deletion strains, locus YER133W, strain GLC7, hits give low values",0.99
same,normalized growth,"S. cerevisiae deletion strains, locus YFL009W, strain cdc4, hits give low values",0.974
same,normalized growth,"S. cerevisiae deletion strains, locus YFL029C, strain CAK1, hits give low values",0.994
same,normalized growth,"S. cerevisiae deletion strains, locus YFR003C, strain YPI1, hits give low values",0.976
same,normalized growth,"S. cerevisiae deletion strains, locus YFR019W, strain FAB1, hits give low values",0.976
same,normalized growth,"S. cerevisiae deletion strains, locus YFR028C, strain CDC14, hits give low values",0.973
same,normalized growth,"S. cerevisiae deletion strains, locus YGR040W, strain KSS1, hits give low values",0.96
same,normalized growth,"S. cerevisiae deletion strains, locus YGR052W, strain FMP48, hits give low values",0.947
same,normalized growth,"S. cerevisiae deletion strains, locus YGR078C, strain PAC10, hits give low values",0.975
same,normalized growth,"S. cerevisiae deletion strains, locus YGR092W, strain DBF2, hits give low values",0.942
same,normalized growth,"S. cerevisiae deletion strains, locus YHR030C, strain SLT2, hits give low values",0.797 and 1.04
same,normalized growth,"S. cerevisiae deletion strains, locus YHR079C, strain IRE1, hits give low values",1.07
same,normalized growth,"S. cerevisiae deletion strains, locus YHR082C, strain KSP1, hits give low values",1.02
same,normalized growth,"S. cerevisiae deletion strains, locus YHR087W, strain rtc3, hits give low values",0.998
same,normalized growth,"S. cerevisiae deletion strains, locus YHR205W, strain SCH9, hits give low values",0.983
same,normalized growth,"S. cerevisiae deletion strains, locus YIL147C, strain SLN1, hits give low values",0.975
same,normalized growth,"S. cerevisiae deletion strains, locus YJL095W, strain BCK1, hits give low values",0.961
same,normalized growth,"S. cerevisiae deletion strains, locus YJL128C, strain PBS2, hits give low values",0.946
same,normalized growth,"S. cerevisiae deletion strains, locus YJL157C, strain FAR1, hits give low values",0.98
same,normalized growth,"S. cerevisiae deletion strains, locus YJL187C, strain SWE1, hits give low values",1.02
same,normalized growth,"S. cerevisiae deletion strains, locus YJR016C, strain ILV3, hits give low values",0.976
same,normalized growth,"S. cerevisiae deletion strains, locus YJR043C, strain POL32, hits give low values",0.947
same,normalized growth,"S. cerevisiae deletion strains, locus YJR066W, strain TOR1 (second series), hits give low values",0.996
same,normalized growth,"S. cerevisiae deletion strains, locus YJR066W, strain TOR1, hits give low values",1.05
same,normalized growth,[6],0.988
same,normalized growth,"S. cerevisiae deletion strains, locus YKL048C, strain ELM1, hits give low values",0.959
same,normalized growth,"S. cerevisiae deletion strains, locus YKL067W, strain YNK1, hits give low values",0.976
same,normalized growth,"S. cerevisiae deletion strains, locus YKL101W, strain HSL1, hits give low values",0.949
same,normalized growth,"S. cerevisiae deletion strains, locus YKL190W, strain CNB1, hits give low values",0.924 (active)
same,normalized growth,"S. cerevisiae deletion strains, locus YKL193C, strain SDS22, hits give low values",0.977
same,normalized growth,"S. cerevisiae deletion strains, locus YKL203C, strain TOR2, hits give low values",1.04
same,normalized growth,"S. cerevisiae deletion strains, locus YLR039C, strain RIC1, hits give low values",0.465 (active)
same,normalized growth,"S. cerevisiae deletion strains, locus YLR058C, strain SHM2 (second series), hits give low values",0.996
same,normalized growth,"S. cerevisiae deletion strains, locus YLR085C, strain ARP6, hits give low values",0.912
same,normalized growth,"S. cerevisiae deletion strains, locus YLR113W, strain HOG1, hits give low values",0.888
same,normalized growth,"S. cerevisiae deletion strains, locus YLR133W, strain CKI1, hits give low values",0.967
same,normalized growth,"S. cerevisiae deletion strains, locus YLR262C, strain YPT6, hits give low values",0.427 (active)
same,normalized growth,"S. cerevisiae deletion strains, locus YLR403W, strain SFP1, hits give low values",0.95
same,normalized growth,"S. cerevisiae deletion strains, locus YML070W, strain DAK1, hits give low values",0.938
same,normalized growth,"S. cerevisiae deletion strains, locus YML094W, strain GIM5, hits give low values",0.95
same,normalized growth,"S. cerevisiae deletion strains, locus YMR001C, strain CDC5, hits give low values",0.99
same,normalized growth,"S. cerevisiae deletion strains, locus YMR205C, strain PFK2 (second series), hits give low values",0.969
same,normalized growth,"S. cerevisiae deletion strains, locus YMR219W, strain ESC1, hits give low values",0.998
same,normalized growth,[7],0.976
same,normalized growth,"S. cerevisiae deletion strains, locus YMR277W, strain FCP1, hits give low values",0.978
same,normalized growth,[8],0.712
same,normalized growth,"S. cerevisiae deletion strains, locus YNL006W, strain LST8, hits give low values",0.994
same,normalized growth,"S. cerevisiae deletion strains, locus YNL020C, strain ARK1, hits give low values",0.953
same,normalized growth,[9],0.975
same,normalized growth,[10],0.976
same,normalized growth,"S. cerevisiae deletion strains, locus YNL161W, strain CBK1, hits give low values",0.986
same,normalized growth,"S. cerevisiae deletion strains, locus YNL183C, strain NPR1, hits give low values",0.967
same,normalized growth,"S. cerevisiae deletion strains, locus YNL207W, strain RIO2, hits give low values",0.977
same,normalized growth,"S. cerevisiae deletion strains, locus YNL222W, strain SSU72, hits give low values",0.978
same,normalized growth,"S. cerevisiae deletion strains, locus YNL298W, strain CLA4 (second series), hits give low values",0.826 (active)
same,normalized growth,"S. cerevisiae deletion strains, locus YNL307C, strain MCK1 (second series), hits give low values",0.969
same,normalized growth,"S. cerevisiae deletion strains, locus YNL322C, strain KRE1, hits give low values",1
same,normalized growth,"S. cerevisiae deletion strains, locus YNR030W, strain Alg12, hits give low values",0.856 (active)
same,normalized growth,"S. cerevisiae deletion strains, locus YOL006C, strain TOP1, hits give low values",0.838
same,normalized growth,"S. cerevisiae deletion strains, locus YOL078W, strain AVO1, hits give low values",0.963
same,normalized growth,"S. cerevisiae deletion strains, locus YOL136C, strain PFK27, hits give low values",0.94
same,normalized growth,"S. cerevisiae deletion strains, locus YOR061W, strain CKA2, hits give low values",0.966
same,normalized growth,"S. cerevisiae deletion strains, locus YOR119C, strain RIO1, hits give low values",1.01
same,normalized growth,"S. cerevisiae deletion strains, locus YOR231W, strain MKK1, hits give low values",0.945
same,normalized growth,"S. cerevisiae deletion strains, locus YOR329C, strain SCD5, hits give low values",0.984
same,normalized growth,"S. cerevisiae deletion strains, locus YPL031C, strain PHO85, hits give low values",0.969
same,normalized growth,[15],1.1
same,normalized growth,"S. cerevisiae deletion strains, locus YPL153C, strain RAD53, hits give low values",0.963
same,normalized growth,"S. cerevisiae deletion strains, locus YPL204W, strain HRR25, hits give low values",0.951
same,normalized growth,"S. cerevisiae deletion strains, locus YPL209C, strain IPL1, hits give low values",0.974
same,normalized growth,[16],0.894
same,normalized growth,"S. cerevisiae deletion strains, locus YPL256C, strain CLN2, hits give low values",1.03
same,normalized growth,"S. cerevisiae deletion strains, locus YPR025C, strain CCL1, hits give low values",0.982
same,normalized growth,"S. cerevisiae deletion strains, locus YPR106W, strain ISR1, hits give low values",0.986
same,normalized growth,"S. cerevisiae deletion strains, locus YPR111W, strain DBF20, hits give low values",0.967
same,normalized growth,"S. cerevisiae deletion strains, locus YPR135W, strain CTF4, hits give low values",0.711
same,normalized growth,"S. cerevisiae deletion strains, strain NNK1, hits give low values",0.996
same,normalized growth,"S. cerevisiae deletion strains, strain TSCII, hits give low values",0.984
same,normalized growth,"S. cerevisiae strains, strain wild type, hits give low values",0.897 (active)
COc1cc(C(O)CN)ccc1O (stereo unspecified),normalized growth,[1],1.01
same,normalized growth,[2],1.01
same,normalized growth,[3],1.02
same,normalized growth,[4],1.04
same,normalized growth,[5],1.01
same,normalized growth,[7],1.01
same,normalized growth,[11],1.02
same,normalized growth,[12],1.01
same,normalized growth,[13],1
same,normalized growth,[14],1.01
same,normalized growth,[16],1
